Consider 40 compounds from PubChem BioAssay (Tox21).

Results filed as inconclusive are left out. A call without a number means that no potency is given here. Activity calls are given as the source filed them. Calls follow the shape of the dose curve; as a rule, active = well fitted cell-killing curve with a large enough effect in the repeat runs; inconclusive = weak or mixed curves, or effect the other way; inactive = flat fitted curve, though single readings scatter.
Potency is read from the fitted curve at half-maximal effect.

The first experiment can be described thus: cAMP Responsive Elements (CRE) small molecule antagonists, cell-based qHTS assay: qHTS cell viability counter screen (AID 2060913). Also: nearly all actives have a fitted effect of over 40% in size. The following applies: CRE-bla HEK293T viability, CellTiter-Glo luminescence, 5 h; series mostly up to 92.4 µM. In short, it runs like this: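 Cytotoxicity read in the same wells as the CRE-bla HEK293T antagonist assay: after 3 h compound with 0.25 uM NKH477 final and 2 h beta-lactamase substrate, CellTiter-Glo luminescence measured.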
In general terms: In qHTS, concentration-response curves come from the screen itself.
`CCOCCn1c(N2CCCN(C)CC2)nc2ccccc21`: the Potency result was “inactive”.

As for `CCC(C(=O)NC(=O)NC(C)=O)c1ccccc1` (stereo not given), the Potency result is “inactive”.

With `O=C(COc1ccc(Cl)cc1)N1CCN(Cc2ccc3c(c2)OCO3)CC1`, the Potency result was “inactive”.

With `CC(C)Oc1ccccc1O`, the Potency entry is “inactive”.

With `CCCCOCCOC(=O)c1ccccc1C(=O)OCCOCCCC`, the Potency entry is “inactive”.

Turning to `CC(C)(c1ccc(Oc2ccc3c(c2)C(=O)OC3=O)cc1)c1ccc(Oc2ccc3c(c2)C(=O)OC3=O)cc1`, the Potency entry is “inactive”.

In the case of `Cc1ccc(S(=O)(=O)NC(=O)NC2CCCC2)cc1`, the Potency result is “inactive”.

Turning to `CC1(C)CCC[C@]2(C)[C@H]3CCO[C@]3(C)CC[C@@H]12`, the Potency result is “inactive”.

Turning to `C=CCSSCCC`, the Potency entry is “inactive”.

Take `CCC1(C)NC(=O)NC1=O` (stereo not given): the Potency result was “inactive”.

Consider `NC(=O)c1cccnc1`, for which the Potency result was “inactive”.

Consider `CCCCCCCCSCC`, for which the Potency entry is “inactive”.

`CCC(C)c1cc([N+](=O)[O-])cc([N+](=O)[O-])c1OC(=O)OC(C)C` (stereo not given): the Potency entry was “inactive”.

For the compound `O=C(O)Cc1sc(-c2ccccc2)nc1-c1ccc(Cl)cc1`, the Potency entry is “inactive”.

As for `CC(=O)N[C@H]1[C@H]([C@H](O)[C@H](O)CO)OC(C(=O)O)=C[C@@H]1N=C(N)N`, the Potency result is “inactive”.

For the compound `CC(=O)N1CCN(c2ccc(OC[C@H]3CO[C@](Cn4ccnc4)(c4ccc(Cl)cc4Cl)O3)cc2)CC1`, the Potency was 54.5 µM (active).

As for `O=C(O)CN1C(=O)c2cccc3cccc(c23)C1=O`, the Potency entry was “inactive”.

Consider `OCCN(CCO)c1nc(N2CCCCC2)c2nc(N(CCO)CCO)nc(N3CCCCC3)c2n1`, for which the Potency result was “inactive”.

As to `C[n+]1cc2c3c(ccc2c2ccc4cc5c(cc4c21)OCO5)OCO3`, the Potency was 3.66 µM (active).

As to `Cc1cccc(C(=O)O)c1`, the Potency result is “inactive”.

Regarding `OCCOCC#CCOCCO`, the Potency result is “inactive”.

Take `O=C(OOC(=O)c1ccccc1)c1ccccc1`: the Potency result was “inactive”.

Take `CC(C=O)Cc1ccc(C(C)C)cc1` (stereo not given): the Potency entry is “inactive”.

As for `FC(F)(F)c1ccccc1-n1ccnc1`, the Potency entry was “inactive”.

For the compound `CO[C@@H]1[C@H](OC(=O)/C=C/C=C/C=C/C=C/C(=O)O)CC[C@]2(CO2)[C@H]1[C@@]1(C)O[C@@H]1CC=C(C)C`, the Potency entry is “inactive”.

For `C1=C\CC/C=C\CC/C=C\CC/1`, the Potency result is “inactive”.

As for `C/C=C/c1ccc(OC)c(OC)c1`, the Potency entry is “inactive”.

Regarding `CCCC(O)C(O)CO` (stereo not given), the Potency entry was “inactive”.

Consider `CC(=O)OC/C=C(C)/C=C/C=C(C)/C=C/C1=C(C)CCCC1(C)C`, for which the Potency entry is “inactive”.

For `O=C1CC2CC1C1CCCC21` (stereo not given), the Potency entry is “inactive”.

In the case of `CN(C)C(=O)Nc1ccc(Cl)c(Cl)c1`, the Potency result was “inactive”.

With `CCCCC(CC)C(=O)OC(C)C` (stereo not given), the Potency result is “inactive”.

On to `COC(=O)c1ccc([N+](=O)[O-])cc1`, for which the Potency result was “inactive”.

As for `CN1CCN(C2=Nc3ccccc3Oc3ccc(Cl)cc32)CC1`, the Potency entry was “inactive”.

Regarding `C1CCCCC1`, the Potency result is “inactive”.

Turning to `CC(C)NCC(O)COc1cccc2[nH]ccc12` (stereo not given), the Potency entry was “inactive”.

Regarding `CC(=O)c1ccc2ccccc2c1`, the Potency result is “inactive”.

For `O=C(O)C1(C(=O)Nc2ccc(Cl)cc2Cl)CC1`, the Potency result was “inactive”.

Turning to `O=C(CCCN1CCC(O)(c2ccc(Cl)cc2)CC1)c1ccc(F)cc1`, the Potency result is “inactive”.

As to `COC(=O)C1=C(C)NC(COC(N)=O)=C(C(=O)OC(C)C)C1c1cccc(Cl)c1Cl` (stereo not given), the Potency result is “inactive”.

Another experiment is described as follows: cAMP Responsive Elements (CRE) small molecule agonists, cell-based qHTS assay: qHTS cell viability counter screen (AID 2060914). Also: nearly all actives have a fitted effect of over 50% in size. The following applies: CRE-bla HEK293T viability, CellTiter-Glo luminescence, 5 h; series mostly up to 92.4 µM. The method, boiled down:
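CRE-bla HEK293T cells in 10% dialyzed FBS medium were exposed to compounds for 3 h at 37C after 18 h plating. CellTiter-Glo was then added in the same wells, and luminescence was read after 30 min at room temperature.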
For `CCOCCn1c(N2CCCN(C)CC2)nc2ccccc21`, the Potency result was “inactive”.

Regarding `CCC(C(=O)NC(=O)NC(C)=O)c1ccccc1` (stereo not given), the Potency result was “inactive”.

In the case of `O=C(COc1ccc(Cl)cc1)N1CCN(Cc2ccc3c(c2)OCO3)CC1`, the Potency entry is “inactive”.

Consider `CC(C)Oc1ccccc1O`, for which the Potency entry is “inactive”.

Turning to `CCCCOCCOC(=O)c1ccccc1C(=O)OCCOCCCC`, the Potency entry is “inactive”.

For `CC(C)(c1ccc(Oc2ccc3c(c2)C(=O)OC3=O)cc1)c1ccc(Oc2ccc3c(c2)C(=O)OC3=O)cc1`, the Potency result was “inactive”.

Consider `Cc1ccc(S(=O)(=O)NC(=O)NC2CCCC2)cc1`, for which the Potency result is “inactive”.

For `CC1(C)CCC[C@]2(C)[C@H]3CCO[C@]3(C)CC[C@@H]12`, the Potency entry was “inactive”.

On to `C=CCSSCCC`, for which the Potency entry was “inactive”.

Turning to `CCC1(C)NC(=O)NC1=O` (stereo not given), the Potency entry is “inactive”.

Turning to `NC(=O)c1cccnc1`, the Potency entry was “inactive”.

Consider `CCCCCCCCSCC`, for which the Potency entry was “inactive”.

Consider `CCC(C)c1cc([N+](=O)[O-])cc([N+](=O)[O-])c1OC(=O)OC(C)C` (stereo not given), for which the Potency result is “inactive”.

With `O=C(O)Cc1sc(-c2ccccc2)nc1-c1ccc(Cl)cc1`, the Potency result is “inactive”.

With `CC(=O)N[C@H]1[C@H]([C@H](O)[C@H](O)CO)OC(C(=O)O)=C[C@@H]1N=C(N)N`, the Potency result was “inactive”.

For the compound `CC(=O)N1CCN(c2ccc(OC[C@H]3CO[C@](Cn4ccnc4)(c4ccc(Cl)cc4Cl)O3)cc2)CC1`, the Potency is 68.6 µM (active).

Regarding `O=C(O)CN1C(=O)c2cccc3cccc(c23)C1=O`, the Potency entry is “inactive”.

On to `OCCN(CCO)c1nc(N2CCCCC2)c2nc(N(CCO)CCO)nc(N3CCCCC3)c2n1`, for which the Potency entry was “inactive”.

For `C[n+]1cc2c3c(ccc2c2ccc4cc5c(cc4c21)OCO5)OCO3`, the Potency is 3.26 µM (active).

On to `Cc1cccc(C(=O)O)c1`, for which the Potency result was “inactive”.

Regarding `OCCOCC#CCOCCO`, the Potency entry is “inactive”.

For `O=C(OOC(=O)c1ccccc1)c1ccccc1`, the Potency result was “inactive”.

With `CC(C=O)Cc1ccc(C(C)C)cc1` (stereo not given), the Potency entry was “inactive”.

With `FC(F)(F)c1ccccc1-n1ccnc1`, the Potency entry was “inactive”.

Regarding `CO[C@@H]1[C@H](OC(=O)/C=C/C=C/C=C/C=C/C(=O)O)CC[C@]2(CO2)[C@H]1[C@@]1(C)O[C@@H]1CC=C(C)C`, the Potency entry was “inactive”.

With `C1=C\CC/C=C\CC/C=C\CC/1`, the Potency result is “inactive”.

Consider `C/C=C/c1ccc(OC)c(OC)c1`, for which the Potency result was “inactive”.

Consider `CCCC(O)C(O)CO` (stereo not given), for which the Potency result was “inactive”.

Regarding `CC(=O)OC/C=C(C)/C=C/C=C(C)/C=C/C1=C(C)CCCC1(C)C`, the Potency result is “inactive”.

As for `O=C1CC2CC1C1CCCC21` (stereo not given), the Potency result is “inactive”.

On to `CN(C)C(=O)Nc1ccc(Cl)c(Cl)c1`, for which the Potency entry is “inactive”.

Take `CCCCC(CC)C(=O)OC(C)C` (stereo not given): the Potency result was “inactive”.

Take `COC(=O)c1ccc([N+](=O)[O-])cc1`: the Potency entry was “inactive”.

In the case of `CN1CCN(C2=Nc3ccccc3Oc3ccc(Cl)cc32)CC1`, the Potency entry was “inactive”.

As for `C1CCCCC1`, the Potency result is “inactive”.

Consider `CC(C)NCC(O)COc1cccc2[nH]ccc12` (stereo not given), for which the Potency result is “inactive”.

Consider `CC(=O)c1ccc2ccccc2c1`, for which the Potency result is “inactive”.

With `O=C(O)C1(C(=O)Nc2ccc(Cl)cc2Cl)CC1`, the Potency result was “inactive”.

With `O=C(CCCN1CCC(O)(c2ccc(Cl)cc2)CC1)c1ccc(F)cc1`, the Potency result was “inactive”.

For the compound `COC(=O)C1=C(C)NC(COC(N)=O)=C(C(=O)OC(C)C)C1c1cccc(Cl)c1Cl` (stereo not given), the Potency result was “inactive”.
